Among the data in the antibiotic and cytotoxicity screens of Wong et al. (2023) are cytotoxicity call values, retold here.

Molecules are shown by their SMILES. About 1,500 (3.8%) of roughly 39,000 compounds were called active. The sample as a whole holds a higher share of actives than the screen did.

This assay has as its system HSkMC (human skeletal muscle cells). In words: cytotoxicity call (relative viability < 0.9). Particulars: 10 µM.
As to `C[C@H](CO)N1C[C@H](C)[C@@H](CN(C)C(=O)Nc2ccccc2)Oc2ccc(NC(=O)Nc3ccc(C(F)(F)F)cc3)cc2CC1=O`, the cytotoxicity call was “inactive”.
In the case of `COc1ccc(NC(=O)N(C)C[C@H]2OCCCC[C@H](C)Oc3ccc(NC(=O)c4ccncc4)cc3C(=O)N([C@H](C)CO)C[C@@H]2C)cc1` it was “inactive”; in that of `C[C@H](CO)N1C[C@H](C)[C@H](CN(C)Cc2ccccc2)Oc2c(NC(=O)Nc3ccc(C(F)(F)F)cc3)cccc2C1=O`, “inactive”.
Take `C[C@@H]1CN([C@@H](C)CO)C(=O)c2cc(NC(=O)Nc3ccc(C(F)(F)F)cc3)ccc2O[C@@H]1CN(C)S(=O)(=O)c1ccc(F)cc1`: the cytotoxicity call was “inactive”.
As to `COc1ccc(CN(C)C[C@H]2Oc3ccc(NC(=O)Nc4cccc5ccccc45)cc3CC(=O)N([C@@H](C)CO)C[C@@H]2C)cc1`, the cytotoxicity call was “inactive”.
Regarding `Nc1c2c(nc3ccccc13)CCCC2`, the cytotoxicity call was “inactive”.
In the case of `C[C@H](CO)N1C[C@H](C)[C@@H](CN(C)CC2CCOCC2)Oc2cc(C#Cc3ccccc3F)ccc2S1(=O)=O` it was “inactive”; in that of `C[C@@H]1CN([C@H](C)CO)C(=O)c2cc(NC(=O)CCCCCC(=O)Nc3ccccc3N)ccc2O[C@H]1CN(C)C(=O)Nc1ccc(F)cc1`, “inactive”; in that of `C[C@H](O)C#Cc1cnc2c(c1)C(=O)N([C@@H](C)CO)C[C@@H](C)[C@@H](CN(C)C(=O)Nc1ccc(C(F)(F)F)cc1)O2`, “inactive”.
For `Cc1noc(C)c1S(=O)(=O)Nc1ccc2c(c1)CC(=O)N([C@@H](C)CO)C[C@H](C)[C@@H](CN(C)Cc1ccc(-c3ccccc3)cc1)O2` the value was “inactive”; for `C[C@@H]1CCCCO[C@@H](CN(C)Cc2ccc(C(F)(F)F)cc2)[C@H](C)CN([C@@H](C)CO)C(=O)c2cc(NC(=O)Nc3ccccc3)ccc2O1`, “inactive”.
With `CC(C)CC#Cc1cnc2c(c1)C(=O)N([C@@H](C)CO)C[C@@H](C)[C@H](CN(C)S(=O)(=O)c1cn(C)cn1)O2`, the cytotoxicity call is “inactive”.
As to `COc1ccccc1S(=O)(=O)N(C)C[C@@H]1OCc2cnnn2CCCC(=O)N([C@@H](C)CO)C[C@H]1C`, the cytotoxicity call was “inactive”.
As to `O=C(c1cnc2ccccc2c1)C1CC1`, the cytotoxicity call was “inactive”.
For the compound `COCCOC(=O)N1C(=O)[C@@]2(c3cc(C#CC4=CCCCC4)ccc31)[C@H](C(=O)N1CCc3cc(OC)c(OC)cc3C1)[C@H]1C(=O)O[C@H](c3ccccc3)[C@H](c3ccccc3)N1[C@@H]2c1ccccc1OCCO`, the cytotoxicity call is “active”.
In the case of `C[C@H]1CN([C@@H](C)CO)C(=O)c2cc(C#CCN(C)C)cnc2O[C@@H]1CN(C)C(=O)c1cnccn1`, the cytotoxicity call is “inactive”.
With `C[C@@H]1CN([C@@H](C)CO)C(=O)c2cc(NC(=O)Cn3cnnn3)ccc2O[C@@H]1CN(C)S(=O)(=O)c1ccccc1`, the cytotoxicity call was “inactive”.
Regarding `CO[C@@H]1CN(C)C(=O)c2ccc(NC(=O)C3CC3)cc2OC[C@H](C)N(C(=O)CN2CCOCC2)C[C@@H]1C`, the cytotoxicity call is “inactive”.
Turning to `C[C@H]1CN([C@@H](C)CO)C(=O)c2cccc(NC(=O)Nc3ccc(C(F)(F)F)cc3)c2O[C@@H]1CN(C)C(=O)Nc1cccc2ccccc12`, the cytotoxicity call was “active”.
In the case of `CCS(=O)(=O)N1C[C@]2(CCN(CC2)C(=O)NC2CCCC2)c2c(n(c3cc(ccc23)OC)C)[C@@H]1CO` it was “inactive”; in that of `N=C1NC(=O)CS1`, “inactive”.
Turning to `Cc1ccc(S(=O)(=O)Nc2ccc3c(c2)CC(=O)N([C@H](C)CO)C[C@@H](C)[C@@H](CN(C)Cc2ccc(C(F)(F)F)cc2)O3)cc1`, the cytotoxicity call is “active”.
Take `C[C@H](CO)N1C[C@H](C)[C@H](CN(C)CC2CCCCC2)Oc2ccc(NC(=O)Nc3ccc(F)cc3)cc2CC1=O`: the cytotoxicity call was “inactive”.
In the case of `COc1cc2c(NC3CCN(C(C)C)CC3)nc(N3CCC(F)(F)CC3)nc2cc1OCCCN1CCCC1`, the cytotoxicity call was “active”.
`CC(C)(C)CC(C)(C)c1ccc(O)c(Cc2ccc(Cl)cc2Cl)c1`: the cytotoxicity call is “active”.
For `COc1ccccc1C#Cc1ccc2c(c1)O[C@@H](CN(C)Cc1cncnc1)[C@H](C)CN([C@H](C)CO)S2(=O)=O` the value was “active”; for `CCOC(=O)c1cc2c(c(-c3cccc(-c4cccc(F)c4)c3)n1)[C@H](CCO)N(S(=O)C(C)(C)C)C2` (stereo not given in full), “inactive”; for `COc1ccc(NC(=O)Nc2ccc3c(c2)C(=O)N([C@@H](C)CO)C[C@H](C)[C@@H](CN(C)Cc2ccc(C(F)(F)F)cc2)O3)cc1`, “inactive”.
`CN(C)CCCCNC(=O)[C@H]1C[C@H]2C(=O)N3CCC[C@H]3C(=O)N2[C@H]1c1cccc(OCCO)c1`: the cytotoxicity call was “inactive”.
In the case of `C[C@H]1CN([C@@H](C)CO)C(=O)c2cc(NC(=O)Nc3ccc(C(F)(F)F)cc3)ccc2O[C@@H]1CN(C)S(=O)(=O)c1ccc(Cl)cc1`, the cytotoxicity call was “inactive”.
`C[C@@H]1CN([C@H](C)CO)C(=O)c2cc(NC(=O)Cc3cn(C)c4ccccc34)ccc2O[C@H]1CN(C)Cc1ccc(C(F)(F)F)cc1`: the cytotoxicity call is “inactive”.
With `Nc1ncn([C@@H]2C[C@H](O)[C@@H](CO)O2)c(=O)n1`, the cytotoxicity call was “inactive”.
For `Cc1noc(C)c1NC(=O)N(C)C[C@@H]1Oc2ccc(NC(=O)C3CC3)cc2C(=O)N([C@H](C)CO)C[C@H]1C` the value was “inactive”.
Regarding `C[C@@H]1CN([C@H](C)CO)C(=O)Cc2cc(NC(=O)Nc3ccc(C(F)(F)F)cc3)ccc2O[C@H]1CN(C)CC1CCCCC1`, the cytotoxicity call is “active”.
For `Cc1noc(C)c1NC(=O)Nc1cccc2c1O[C@H](CN(C)Cc1ccc(Cl)c(Cl)c1)[C@H](C)CN([C@@H](C)CO)C2=O` the value was “inactive”; for `C[C@H](CO)N1C[C@H](C)[C@@H](CN(C)CC2CCCCC2)Oc2c(NC(=O)Nc3ccc(C(F)(F)F)cc3)cccc2C1=O`, “active”.
For `Cc1ccc(S(=O)(=O)N(C)C[C@H]2Oc3ccc(NS(=O)(=O)c4cccs4)cc3CC(=O)N([C@@H](C)CO)C[C@@H]2C)cc1`, the cytotoxicity call is “inactive”.
Turning to `COc1ccc(S(=O)(=O)N(C)C[C@@H]2Oc3ccc(NS(C)(=O)=O)cc3CC(=O)N([C@@H](C)CO)C[C@H]2C)cc1`, the cytotoxicity call was “inactive”.
For `C[C@H](CO)N1C[C@H](C)[C@H](CN(C)Cc2ccncc2)Oc2ccc(NC(=O)Nc3ccc(C(F)(F)F)cc3)cc2CC1=O`, the cytotoxicity call is “inactive”.
`C[C@@H](Nc1nc(=O)cc(F)[nH]1)C(=O)O`: the cytotoxicity call is “inactive”.
`COc1ccc(S(=O)(=O)Nc2ccc3c(c2)C(=O)N([C@@H](C)CO)C[C@@H](C)[C@@H](CN(C)Cc2ccncc2)O3)cc1`: the cytotoxicity call is “inactive”.
For the compound `CC1C=CC=CC=CC=CC=CC=CC=CC(OC2OC(C)C(O)C(N)C2O)CC2OC(O)(CC(O)CC(O)C(O)CCC(O)CC(O)CC(=O)OC(C)C(C)C1O)CC(O)C2C(=O)O` (stereo not given), the cytotoxicity call is “inactive”.
For `Cc1noc(C)c1NC(=O)Nc1ccc2c(c1)C(=O)N([C@@H](C)CO)C[C@H](C)[C@H](CN(C)C(=O)Nc1ccc(F)cc1)OCCCC[C@H](C)O2` the value was “inactive”.
For `C[C@@H]1CCCCO[C@H](CN(C)Cc2ccc(C(=O)O)cc2)[C@@H](C)CN([C@H](C)CO)C(=O)c2cc(NC(=O)Nc3ccc4c(c3)OCO4)ccc2O1` the value was “inactive”; for `COc1ccc(CN(C)C[C@@H]2OCCCC[C@H](C)Oc3ccc(NC(=O)Nc4cccc5ccccc45)cc3C(=O)N([C@H](C)CO)C[C@@H]2C)cc1`, “inactive”.
As to `C[C@@H]1CN([C@@H](C)CO)S(=O)(=O)c2ccc(Br)cc2O[C@H]1CN(C)C(=O)c1ccncc1`, the cytotoxicity call is “inactive”.
As for `C[C@H](CO)N1C[C@H](C)[C@@H](CN(C)C(=O)Nc2ccc(C(F)(F)F)cc2)Oc2c(NC(=O)Nc3ccc(C(F)(F)F)cc3)cccc2C1=O`, the cytotoxicity call was “active”.
Consider `Cc1c(-c2ccnn2C)cc(C(=O)NCc2ccc(S(C)(=O)=O)cn2)c(=O)n1-c1cccc(C(F)(F)F)c1`, for which the cytotoxicity call is “inactive”.
Take `C[C@@H]1CN([C@H](C)CO)C(=O)c2cccc(NC(=O)NC3CCCCC3)c2O[C@@H]1CN(C)C(=O)Nc1ccc(C(F)(F)F)cc1`: the cytotoxicity call was “inactive”.
On to `Cc1noc(C)c1NC(=O)N(C)C[C@@H]1Oc2ccc(NC(=O)Cn3cnnn3)cc2C(=O)N([C@@H](C)CO)C[C@@H]1C`, for which the cytotoxicity call is “inactive”.
For `C[C@H]1CN([C@@H](C)CO)C(=O)c2cc(NC(=O)Nc3ccccc3)ccc2O[C@H]1CN(C)C(=O)Nc1ccc(C(F)(F)F)cc1`, the cytotoxicity call was “inactive”.
Take `C[C@@H]1CN([C@H](C)CO)C(=O)Cc2cc(NC(=O)Nc3ccc(C(F)(F)F)cc3)ccc2O[C@H]1CN(C)Cc1ccccc1`: the cytotoxicity call is “active”.
For the compound `Cc1ccc(-c2ccc3c(c2)O[C@@H](CN(C)C(=O)Nc2ccc(C(F)(F)F)cc2)[C@@H](C)CN([C@@H](C)CO)S3(=O)=O)cc1`, the cytotoxicity call was “inactive”.
Regarding `C[C@H](CO)N1C[C@H](C)[C@H](CN(C)S(=O)(=O)c2cccc(F)c2)Oc2ncc(C#CC3(O)CCCC3)cc2C1=O`, the cytotoxicity call is “inactive”.
On to `C[C@@H]1CCCCO[C@H](CN(C)Cc2ccc3c(c2)OCO3)[C@H](C)CN([C@@H](C)CO)C(=O)c2cc(NS(=O)(=O)c3ccccc3)ccc2O1`, for which the cytotoxicity call was “inactive”.
In the case of `COc1ccc(S(=O)(=O)Nc2ccc3c(c2)C(=O)N([C@@H](C)CO)C[C@H](C)[C@@H](CN(C)Cc2ccc(Cl)c(Cl)c2)OCCCC[C@@H](C)O3)cc1`, the cytotoxicity call was “active”.
In the case of `CC(C)c1cccc(C(C)C)c1NC(=O)Cc1cccs1`, the cytotoxicity call is “inactive”.
For the compound `C[C@@H]1CCCCO[C@H](CN(C)C(=O)Nc2cccc3ccccc23)[C@H](C)CN([C@@H](C)CO)C(=O)c2cc(NC(=O)C3CCCCC3)ccc2O1`, the cytotoxicity call was “inactive”.
On to `CCS(=O)(=O)NCC[C@H]1CC[C@H](NC(=O)Cc2ccccn2)[C@H](CO)O1`, for which the cytotoxicity call was “inactive”.
In the case of `C[C@H]1CN([C@@H](C)CO)C(=O)Cc2cc(NC(=O)C3CCCCC3)ccc2O[C@@H]1CN(C)Cc1ccc(C(F)(F)F)cc1` it was “inactive”; in that of `COc1ccc(-c2cnc3c(c2)C(=O)N([C@H](C)CO)C[C@H](C)[C@H](CN(C)S(=O)(=O)c2cccs2)O3)cc1`, “inactive”.
On to `C[C@@H]1CCCCO[C@@H](CN(C)Cc2ccc(Cl)c(Cl)c2)[C@@H](C)CN([C@@H](C)CO)C(=O)c2cc(NS(=O)(=O)c3ccc(F)cc3)ccc2O1`, for which the cytotoxicity call was “inactive”.
In the case of `C[C@H](CO)N1C[C@H](C)[C@@H](CN(C)Cc2ccc(C(F)(F)F)cc2)Oc2c(NC(=O)Nc3ccccc3)cccc2C1=O` it was “inactive”; in that of `C[C@@H]1CN([C@@H](C)CO)C(=O)c2cc(NC(=O)Nc3ccc(F)cc3)ccc2O[C@@H](C)CCCCO[C@@H]1CN(C)Cc1ccc2c(c1)OCO2`, “inactive”; in that of `c1ccc2c(c1)-c1ccc3ccc4cccc5cc-2c1c3c45`, “inactive”.
